Screening results: PubChem BioAssay, several laboratories
NOD2 RIPK2 PPI – inhibitors of human NOD2-RIPK2 interaction | O43353 | CHO BLA complementation NOD2-RIPK2, CCF4 ratio | inhibition, % at 4.98 µM | 0.38% of 360,000 active | AID 624267; in the data active = inhibition above about 21%
m5-HT2A agonist – mouse HTR2A agonism via beta-arrestin recruitment; P35363; CHO-K1 mHTR2A beta-arrestin complementation, luminescence; percent of 30 µM serotonin response; 0.66% of 360,000 active; activation, % at 7.6 µM; AID 624169;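 active = activation above a run cutoff, the mean activation of all tested compounds plus 3 SD, cut at about 14% in these data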
TLR4 MyD88 comp – inhibitors of human TLR4-MyD88 binding. O00206+Q99836. HeLa CL3-4 TLR4/MyD88 BLA complementation, FRET ratio. inhibition, % at 8.4 µM. 0.18% of 200,000 active. AID 861; in the data active = inhibition above about 25%
ANO1 block – mouse TMEM16A channel inhibition, primary screen. Q8BHY3. HEK293 TMEM16A/YFP iodide influx fluorescence, ionomycin. normalized B-score (activity score, 25-100; higher = stronger inhibition) at 10 µM. 1.2% of 310,000 active. AID 588511;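 active = ratio plate-corrected score three or more library SD toward inhibition, starting fluorescence score within five deviations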;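 also: score derived from kinetic fluorescence span divided by baseline fluorescence per well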
TLR9-MyD88 inh – TLR9-MyD88 interaction inhibition. 0.21% of 340,000 active. Q9NR96+Q99836. CHO BLA complementation TLR9-MyD88, CCF4 FRET ratio. inhibition, % at 4.98 µM. AID 504734;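 active = inhibition above the mean over all tested compounds plus 3 SD, cut at about 21% in these data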
Target sequence (Q99836 whole entry, looked up): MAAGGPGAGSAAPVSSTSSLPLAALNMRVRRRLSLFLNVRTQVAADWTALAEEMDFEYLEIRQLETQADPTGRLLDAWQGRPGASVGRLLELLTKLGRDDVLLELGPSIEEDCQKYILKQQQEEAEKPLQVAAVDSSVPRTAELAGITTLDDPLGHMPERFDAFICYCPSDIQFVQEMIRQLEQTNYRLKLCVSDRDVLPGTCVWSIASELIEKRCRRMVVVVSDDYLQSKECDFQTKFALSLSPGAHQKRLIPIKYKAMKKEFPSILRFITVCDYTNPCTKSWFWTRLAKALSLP
Target sequence (Q9NR96 whole entry, looked up): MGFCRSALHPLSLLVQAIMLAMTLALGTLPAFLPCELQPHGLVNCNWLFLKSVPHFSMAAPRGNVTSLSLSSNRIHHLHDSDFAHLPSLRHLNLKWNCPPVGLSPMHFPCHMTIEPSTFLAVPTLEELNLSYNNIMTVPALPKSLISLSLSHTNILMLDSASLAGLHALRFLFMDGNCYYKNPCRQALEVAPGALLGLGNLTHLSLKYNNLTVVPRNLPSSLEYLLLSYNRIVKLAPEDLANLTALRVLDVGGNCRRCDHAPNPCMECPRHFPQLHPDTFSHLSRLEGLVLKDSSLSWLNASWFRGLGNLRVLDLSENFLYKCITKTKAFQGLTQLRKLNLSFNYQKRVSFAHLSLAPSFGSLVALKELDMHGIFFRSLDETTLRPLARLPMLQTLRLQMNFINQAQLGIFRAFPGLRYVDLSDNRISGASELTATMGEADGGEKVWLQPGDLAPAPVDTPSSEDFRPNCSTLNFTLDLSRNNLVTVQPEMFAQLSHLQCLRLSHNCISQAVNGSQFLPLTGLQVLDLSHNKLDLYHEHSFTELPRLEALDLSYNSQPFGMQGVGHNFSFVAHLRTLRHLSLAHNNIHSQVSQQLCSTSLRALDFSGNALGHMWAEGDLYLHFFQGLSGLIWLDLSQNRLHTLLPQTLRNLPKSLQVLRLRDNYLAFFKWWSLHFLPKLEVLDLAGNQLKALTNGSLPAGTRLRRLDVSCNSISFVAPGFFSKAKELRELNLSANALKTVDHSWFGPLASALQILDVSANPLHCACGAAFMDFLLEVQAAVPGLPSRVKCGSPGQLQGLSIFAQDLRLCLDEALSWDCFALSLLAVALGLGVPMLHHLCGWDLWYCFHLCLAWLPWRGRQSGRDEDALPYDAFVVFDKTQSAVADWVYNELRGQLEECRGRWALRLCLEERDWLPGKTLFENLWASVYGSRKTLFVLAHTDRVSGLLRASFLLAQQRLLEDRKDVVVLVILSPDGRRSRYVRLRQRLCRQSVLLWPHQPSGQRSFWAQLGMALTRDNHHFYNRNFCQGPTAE
TMEM16A act – activates or potentiates the mouse TMEM16A chloride channel; Q8BHY3; HEK293 TMEM16A/YFP-H148Q/I152L, iodide quench fluorescence; stronger effect = lower value; B-score at 10 µM; 0.3% of 340,000 active; AID 623877;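 active = fluorescence-ratio B-score plate-corrected deviation score at least 3 library SD below zero, with starting fluorescence score within 5 deviations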;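 also: channel opened by trigger with iodide after compound preincubation; score built on the fluorescence ratio of max minus min over baseline; more negative score means more quench and so TMEM16A activation or potentiation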
Each line names hits and unclear results; the compound was inactive in the other large screens. A selection: hits, their analogues and other compounds. The true share with any hit is near 2.4%.

CCn1c(=NC(=O)c2cccc(N3C(=O)CCC3=O)c2)sc2c(OC)ccc(OC)c21	TMEM16A act -6.4
Cc1c(Cl)cccc1NC(=O)CSc1nnc(C)n1CC1CCCO1 (configuration not stated)	none (no result: TLR4 MyD88 comp)
Cc1ccc(S(=O)(=O)N(C)CC(=O)OCC(=O)NC(c2ccccc2)c2ccccc2)cc1	none
O=C(CCc1c[nH]c2ccccc12)NCC(=O)Nc1ccc(F)c(F)c1F	TMEM16A act -6.3
O=C(Nc1nc(-c2ccc(Cl)s2)cs1)c1ccco1	none
COc1ccc(C2=NS(=O)(=O)N(C)C(C(=O)Nc3ccc(C(C)=O)cc3)=C2)cc1OC	ANO1 block 25 (no result: TLR4 MyD88 comp)
COc1ccc(CCNc2nc(-c3cccnc3)cs2)cc1OC	none
COc1cccc(C(=O)Nc2cc3c(cc2C(C)=O)OCCO3)c1	none
CC(NC(=O)COC(=O)C12CC3CC(CC(O)(C3)C1)C2)c1ccccc1 (configuration not stated)	none (no result: TLR4 MyD88 comp, ANO1 block)
O=C1NC(=S)/C(=C\c2ccc(-c3ccccc3Cl)o2)S1	TMEM16A act -5.8
C=CCn1c(COc2cccc3ccc(C)nc23)nnc1SCC(=O)O	none
COc1ccccc1/C=C/c1nc2ccc(OC(C)=O)cc2c(=O)o1	none (no result: TLR4 MyD88 comp)
COC(=O)Cc1ccc(NC(=S)NCc2ccccc2Cl)cc1	none
O=C(CN1CCCCC1)Nc1cc(Cl)ccc1Oc1ccccc1	ANO1 block 100
CC(=O)N1CCN(C(=O)CN2C(=O)NC(C)(c3ccc4ccccc4c3)C2=O)CC1 (configuration not stated)	none (no result: TLR4 MyD88 comp, ANO1 block)
COc1ccc(S(=O)(=O)N2CCOC2CNC(=O)C(=O)NCCCn2ccnc2)cc1OC (configuration not stated)	TMEM16A act -15
Cc1cccc(C(=O)N2CCN(c3ccc(N4CCOCC4)nn3)CC2)c1	none (no result: TLR4 MyD88 comp)
CCOC(=O)C1=C(c2ccccc2)N=c2s/c(=C\c3cc(OC)c(OC)c(OC)c3)c(=O)n2C1c1cccs1 (configuration not stated)	TLR9-MyD88 inh 22
CCOC(=O)N1CCN(C(=O)CSc2nnc(-c3cccs3)o2)CC1	none
COc1ccc(S(=O)(=O)N2CCCOC2CNC(=O)C(=O)NCCCn2ccnc2)cc1 (configuration not stated)	TMEM16A act -7.3
CCCCCCCCCCCC(=O)N1CC(=O)NC(=O)C1	none (no result: TLR4 MyD88 comp, TLR9-MyD88 inh)
O=C(COC(=O)c1ccco1)Nc1ccc([N+](=O)[O-])cc1Cl	TMEM16A act -26 (no result: TLR4 MyD88 comp, ANO1 block)
O=C(NCc1ccccc1Cl)c1ccc(S(=O)(=O)Nc2cccc(C(F)(F)F)c2)cc1	ANO1 block 100
CC1(C)Cc2c(c(N3CCOCC3)nc3sc4c(N5CCOCC5)nnnc4c23)CS1	none (no result: NOD2 RIPK2 PPI, m5-HT2A agonist, TLR9-MyD88 inh, TMEM16A act)
COc1ccccc1C(c1nnnn1C1CCCC1)N1CCN2CCCC2C1 (configuration not stated)	TMEM16A act -12
COc1cc(C(=O)N2CCCN(C)CC2)cc(OC)c1C	none (no result: TLR4 MyD88 comp, TMEM16A act)
Cc1nc(-c2ccc(C(=O)N3CCCC3)cc2)cs1	none
Cc1cccnc1NC(=S)NC(=O)c1cccs1	ANO1 block 25
CC(C)CN1C(=S)SC(C)(C)C1n1oc(=O)n(-c2ccc(Cl)cc2)c1=O (configuration not stated)	ANO1 block 100
NNC(=O)C1CC1c1ccc(Cl)cc1 (configuration not stated)	none
NCCCC[C@@H](C(=O)NCCCCCCCCCCC(=O)N1CCNCC1)n1cc(CCO)nn1	none (no result: TLR4 MyD88 comp)
Cc1ccc(S(=O)(=O)N(CC(=O)N2CCCCCC2)c2ccccc2F)cc1	none (no result: TLR4 MyD88 comp)
O=C(NNC(=S)Nc1ccccc1)NNC(=S)Nc1ccccc1	none
CCOc1ccccc1NC(=O)CN1CCC(C(=O)c2ccc(OC)cc2)CC1	none (no result: TLR4 MyD88 comp)
O=C(Nc1cccnc1)c1ccc(Oc2ccccc2)cc1	ANO1 block 25
CCOC(=O)c1c(CSC(=N)N)n(-c2ccc(C)cc2)c2cc(Br)c(OC(C)=O)cc12	ANO1 block 100
Cn1c(=O)[nH]c(=O)c2c1nc(NCCc1ccccc1)n2CC(O)COc1ccccc1 (configuration not stated)	TMEM16A act -51
COc1ccc(C(=O)C2CCCN(C(=O)CCC3=NNC(=O)CC3)C2)c(C)c1 (configuration not stated)	none
COC(=O)c1cccc(NC(=S)Nc2ccc(Cl)c(Cl)c2)c1	ANO1 block 100 (no result: TLR4 MyD88 comp)
COc1cccc(NC(=O)c2ccccc2N2C(=O)C3C4C=CC(C4)C3C2=O)c1 (configuration not stated)	none (no result: TLR4 MyD88 comp)
Cc1ccc(-c2nn(-c3ccccc3)cc2/C=N/NC(=O)c2ccc(Br)o2)cc1	ANO1 block 100
COc1ccccc1CNC(=O)[C@@H](NC(=O)C1CCN(C(=O)[C@@H]2CCCN2)CC1)C(C)C	none (no result: TLR4 MyD88 comp)
Cc1cccc(/C=C/C(=O)c2cc(Br)ccc(=O)c2O)c1	ANO1 block 25
CCOC(=O)c1cc2c(C)n(-c3ccc(C)cc3)c(C)c2ccc1=O	ANO1 block 100
CN(C)c1cc(NC(=O)CNC(C)(C)CC(C)(C)C)c2ccccc2n1	none
Cc1ccc(CN2C(=O)c3ccccc3Sc3ccc(C(=O)NCCCN4CCOCC4)cc32)cc1	none (no result: TLR4 MyD88 comp)
CCOC(=O)C1=C(C)N=c2s/c(=C\c3ccc(O)c([N+](=O)[O-])c3)c(=O)n2C1c1ccccc1OC (configuration not stated)	ANO1 block 100 (no result: TLR4 MyD88 comp)
COCCOc1nc2c(c(=O)n(C)c(=O)n2C)n1CCc1ccccc1	none
O=C(COC(=O)c1ccccc1C(=O)c1ccccc1)Nc1ccc(SC(F)F)cc1	ANO1 block 100
COc1ccc(CNC(=O)COC(=O)c2ccc(Br)c(S(=O)(=O)N3CCOCC3)c2)cc1	none (no result: TLR4 MyD88 comp, ANO1 block)
CC(=O)Nc1ccc(NC(=O)C(C)OC(=O)c2c(C)nn(-c3ccccc3)c2Cl)cc1 (configuration not stated)	none (no result: TLR4 MyD88 comp, ANO1 block)
CC(=O)C1=C(O)C(=O)N(c2ccc(C(=O)O)cc2)C1c1ccccc1 (configuration not stated)	TMEM16A act -14
Brc1cccc(C=Nc2cccc3ncccc23)c1	none (no result: TLR4 MyD88 comp)
COc1ccc(-c2cnc(N)nc2-c2ccc(OC)cc2O)cc1	TMEM16A act -17
Cc1[nH]nc(-c2ccc(O)cc2O)c1-c1ccc(Cl)cc1	ANO1 block 100
Cc1cc(C)cc(S(=O)(=O)Cc2noc(C(=O)NCc3ccccc3)c2C(=O)NCc2ccccc2)c1	none (no result: TLR4 MyD88 comp, ANO1 block)
Cc1sc2cc3c(c(C(=O)c4ccccc4)[n+]2c1C)-c1cccc2cccc-3c12	ANO1 block 100 (no result: NOD2 RIPK2 PPI, m5-HT2A agonist, TLR9-MyD88 inh, TMEM16A act)
Cc1cc2ccccc2cc1C(=O)c1ccccc1	none (no result: TLR4 MyD88 comp, ANO1 block)
O=C(c1ccccc1)c1c2c(cc3sc4ccccc4[n+]13)-c1cccc3cccc-2c13	ANO1 block 100
